In the supplement of paper PMC10503962 one finds mean motility score data, which are given here for 13 molecules.

This assay deals with Trichuris muris adult worms. In words: mean motility score (Paragon pixel variance) of adult worms (arbitrary units); higher = more motile worms, i.e. less anthelmintic effect; extreme values may be limits of the assay. To be noted: 100 µM; 24 h. Summed up: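 Adult Trichuris muris worms were collected from infected NOD SCID mice and placed one per well in 96-well plates containing 100 μL RPMI-1640 with antibiotics and drug at 100 μM (1% v/v DMSO), then incubated for 24 h at 37°C and 5% CO2. Each plate was filmed on an automated phenotyping platform, capturing 200 frames 100 ms apart. The motility score came from Paragon pixel-variance analysis and was averaged over replicate wells. Every drug was tested with three worms in three wells on three separate occasions, alongside vehicle and positive controls.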
`O=c1oc2ccccc2c(O)c1Cc1c(O)c2ccccc2oc1=O` [dicumarol] gave a mean motility score of 0.

For `Cc1cc(Nc2ncc(Cl)c(Nc3ccccc3S(=O)(=O)C(C)C)n2)c(OC(C)C)cc1C1CCNCC1` [ceritinib], the mean motility score stood at 1.33.

Consider `Nc1ccc(C(=O)Oc2ccccc2)c(O)c1` [phenyl aminosalicylate], for which the mean motility score worked out at 1040.

On to `Cc1nnc(NS(=O)(=O)c2ccc(N)cc2)s1` [sulfamethizole], for which the mean motility score was 3570.

Regarding `CCN1CCN(c2cc(-c3ccc(F)cc3)c3c(n2)CCCCCC3)CC1` [blonanserin], the mean motility score amounted to 3080.

Molecule `NS(=O)(=O)c1cc(Cl)c(Cl)c(S(N)(=O)=O)c1` [dichlorphenamide] showed a mean motility score of 752.

In the case of `COc1cc(N)c(Cl)cc1C(=O)NC1CCN(CCCOc2ccc(F)cc2)CC1OC.O` (stereo not drawn) [cisapride monohydrate], the mean motility score was 2840.

For `CCCNC(=O)NS(=O)(=O)c1ccc(Cl)cc1` [chlorpropamide], the mean motility score worked out at 2860.

As to `Clc1ccc2c(c1)CCc1cccnc1C2=C1CCNCC1` [desloratadine], the mean motility score came out at 930.

As to `O=P(O)(O)C(O)(Cn1ccnc1)P(=O)(O)O` [zoledronic acid], the mean motility score amounted to 1210.

`O=C1C(O)=C([C@H]2CC[C@H](c3ccc(Cl)cc3)CC2)C(=O)c2ccccc21` [atovaquone]: the mean motility score came to 1650.

Molecule `CCOC(=O)C1=C(C)NC(C)=C(C(=O)OC)C1c1cccc([N+](=O)[O-])c1` (stereo not drawn) [nitrendipine] had a mean motility score of 0.

The molecule `CO[C@H]1/C=C/O[C@@]2(C)Oc3c(C)c(O)c4c(O)c(c(/C=N/N5CCN(C)CC5)c(O)c4c3C2=O)NC(=O)/C(C)=C\C=C\[C@H](C)[C@H](O)[C@@H](C)[C@@H](O)[C@@H](C)[C@H](OC(C)=O)[C@@H]1C` [rifampicin] had a mean motility score of 1330.
